EP2 mod – modulates human prostaglandin E2 receptor EP2 signaling. P43116. AID 940. EP2-expressing cells, cAMP HTRF FRET, PGE2 co-stimulation. 260,000 tested, 0.83% active. induction, % at 25 µM;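 active = compounds whose cAMP rise, as percent of the full-agonist control response, exceeds 60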;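 also: rat C6 glioma line stably carrying human EP2 under a CMV promoter; the protocol text gives 20 µM as final concentration; 100% = response of wells given 1 µM PGE2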
Target sequence (P43116 whole entry, looked up): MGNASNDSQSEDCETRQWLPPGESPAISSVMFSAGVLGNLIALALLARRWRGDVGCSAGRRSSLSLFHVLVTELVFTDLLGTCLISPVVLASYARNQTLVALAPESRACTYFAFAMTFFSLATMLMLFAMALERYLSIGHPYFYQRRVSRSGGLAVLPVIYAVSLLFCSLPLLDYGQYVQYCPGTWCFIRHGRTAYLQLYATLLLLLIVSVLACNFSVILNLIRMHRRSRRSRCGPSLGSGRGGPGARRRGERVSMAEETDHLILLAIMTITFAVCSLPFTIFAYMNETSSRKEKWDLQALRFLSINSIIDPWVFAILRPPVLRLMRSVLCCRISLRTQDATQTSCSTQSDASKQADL
Avidin fluor – avidin bead compound fluorescence profile | Avidin beads, compound fluorescence 488/530 nm, flow cytometry; hits give high values | fluorescence (KMESF) at 10 µM | 220,000 tested, 0.38% active; in the data active = fluorescence above about 47
Efa HMGR inh – blocks class II HMG-CoA reductase of Enterococcus faecalis. purified E. faecalis HMGR, NADPH absorbance 340 nm kinetic. inhibition, % at 10 µM. 190,000 tested, 0.41% active;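 active = inhibition above a set limit, the median over all tested compounds plus 3 SD, cut at about 9.5% in these data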;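 also: enzyme runs in reverse so mevalonate oxidation gives rising NADPH absorbance; 0% = complete reaction with DMSO and 100% = background rate lacking mevalonate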
GSH bead fluor – GSH bead compound fluorescence profile. fluorescence (KMESF) at 10 µM. 190,000 tested, 0.25% active. GSH beads flow cytometry, compound fluorescence 488/530 nm; hits give high values. AID 1776; in the data active = fluorescence above about 89;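 also: glutathione beads carrying GST-tagged Bcl family fusion proteins plus one bare bead set; values are compound well signal with DMSO vehicle wells as background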
EP2 antag – EP2 receptor (human) inhibition; P43116; C6 glioma cells expressing human EP2, cAMP TR-FRET; cells stimulated with saturating PGE2; inhibition, % at 25 µM; 260,000 tested, 0.52% active;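 active = percent inhibition above 40 after rounding to a whole number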;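 also: rat C6 glioma host cells with rolipram phosphodiesterase inhibitor present; the protocol text gives 20 µM as final concentration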
Numbers without * were called inactive; . = not tested or not shown; ! = repeats disagree. Sampled rows, rich in hits. Any-hit rate of the full collection: about 2.1%.

SMILES	EP2 mod	Avidin fluor	Efa HMGR inh	GSH bead fluor	EP2 antag
CC1CCN(c2nc3c(cc2C#N)COC(C)(C)C3)CC1	47	11	9.7*	13	10
Cc1cc2cc3c(cc2n2c(SCC(=O)N4CCc5ccccc54)nnc12)OCCO3	3	.	.	.	7
CCc1nc(NCc2ccccc2)c(C#N)c2c1CCCC2	64*	11	-3	13	2
Cc1ccc(-n2nnc3ccccc3c2=O)cc1C	12	13	2	7	9
c1cncc(CN(CCCN2CCOCC2)Cc2cn[nH]c2-c2cccs2)c1	-15	.	.	.	25
CCC(CN1CCN(C)CC1)NC(=O)Cc1sc(C)nc1-c1cc(C)ccc1C (stereo unspecified)	-20	.	.	.	10
CC(C)=CCc1c2c(c3occ(-c4ccc(O)c(O)c4)c(=O)c3c1O)C=CC(C)(C)O2	37	.	.	.	41*!
O=C(O)c1ccc(NC(=S)NC(=O)c2ccc(-c3ccccc3)cc2)cc1	-89	13	0	11	66*
CCn1c(-c2ccc(OC)cc2)cnc1SCC(=O)Nc1ccc(N(C)C)cc1	-54	.	.	.	33
Cc1cc(C)cc(NS(=O)(=O)c2ccc(NC(=S)NC(=O)c3cccs3)cc2)c1	-87	15	-4	11	42*
COc1cccc(C2(NC(=O)c3ccc(N4CCCCS4(=O)=O)cc3)CCCC2)c1	-45	.	.	.	5
CC(Nc1nc(-c2ccccc2O)nc2ccccc12)c1ccccc1 (stereo unspecified)	70*	8	.	.	6
CCCCC(=O)Nc1nnc(C2=COCCO2)o1	11	9	18*	24	11
O=C(NC1(c2cccc(F)c2)CCCC1)c1ccc(-n2cnnc2)cc1Cl	-68	.	.	.	1
NC(=O)CCn1cc(CN2CCC(O)(c3ccccc3F)CC2)c2ccccc21	-66	.	.	.	5
CSc1nc2ccc(NS(=O)(=O)c3c(Cl)cccc3Cl)cc2s1	-34	10	-4	14	7
CCn1c2ccccc2c2cc(NC(=O)N3CCOCC3)ccc21	-27	47*	-5	13	13
COc1cc2c(cc1OC)-c1cc(Nc3ccccc3)nc(=O)n1CC2	31	6	.	.	10
CN1C2CC(OC(=O)[C@H](CO)c3ccccc3)CC1C1OC12 (stereo partly specified)	11	.	.	.	6
Ic1ccc2c(c1)N(c1ccccc1)c1cc(Nc3ccc4nc5ccc(I)cc5[n+](-c5ccccc5)c4c3)ccc1N2	0	.	.	.	44*
CCOC(=O)c1cccc(NC(=O)/C=C/c2cccc([N+](=O)[O-])c2)c1	13	14	-1	32	4
CCCOC(=O)C(C)n1c(-c2ccccc2)nc2ccccc2c1=O (stereo unspecified)	61*	5	0	25	20
CC(=O)O[C@H]1CC[C@@]2(C)C(=CC[C@@H]3[C@H]4CC[C@@H](c5cc(C(F)(F)F)n(C(C)=O)n5)[C@]4(C)CC[C@H]32)C1	18	.	.	.	42*
Cc1cc([N+](=O)[O-])c(C(C)(C)C)cc1N	10	11	-1	43	9
O=C(Nc1ncnc2sc3c(c12)CCCCC3)c1cccs1	-2	.	.	.	3
SMILES	EP2 mod	Avidin fluor	Efa HMGR inh	GSH bead fluor	EP2 antag
CCOC(=O)c1sc2ncnc(N3CCN(C)CC3)c2c1C	11	11	-3	12	3
Cc1ccc2cc(CN(Cc3ccc4c(c3)OCO4)Cc3nnnn3C3CCCCC3)c(=O)[nH]c2c1	54	.	.	.	12
C/C(N[O-])=C(\C)[N+]([O-])=[Cu].C/C(N[O-])=C(\C)[N+]([O-])=[Cu].CC(=N\[O-])/C(C)=N/[O-].CC(=N\[O-])/C(C)=N/[O-]	-16	.	.	.	56*
Cc1cc(C)n(C(=O)COc2ccc(Cl)cc2Cl)n1	36	21	-1	17	3
O=C(Cn1c(=O)n(Cc2cccs2)c2ncccc21)Nc1ccc2c(c1)COC2=O	3	.	.	.	9
CCC(CN1CCCC1)NC(=O)Cc1c(C)nc(-c2ccccc2)nc1OC (stereo unspecified)	-44	.	.	.	8
CCCCN(CCCC)C(=O)c1sc2nc(N3CCOCC3)c3c(c2c1N)CCCC3	87*	7	.	.	10
C=CCNc1nc(Nc2ccc(OC)cc2)nc(N2CCOCC2)n1	-5	.	.	.	9
O=C(NC(NC(=S)Nc1ccccc1C(=O)O)C(Cl)(Cl)Cl)c1ccccc1 (stereo unspecified)	-21	21	17*	25	2
CCc1ccc2c(c1)c1nc(C)sc1n2CC(=O)OC	4	51*	3	26	2
CN(C)C[C@@H](O)c1ccc(Cl)c2ccccc12	-26	.	.	.	47*
CCCn1c(=O)c(C(=O)NCc2ccncc2)c(O)c2ccccc21	56	5	-1	52	16
Cc1ccc(NC(=O)COC(=O)CCc2ccc(S(=O)(=O)N3CCOCC3)cc2)c(C)c1	4	11	-1	12	6
CCOC(=O)c1ccccc1NC(=O)CSc1nnnn1C1CCCCC1	64*!	22	5	12	3
COc1ccc(C(=O)NC2CCN(CC(=O)Nc3cccc(C)c3)CC2)cc1OC	-23	5	11*	20	16
COc1cccc(NC(=S)/C(=C(\[O-])c2ccc(C)c([N+](=O)[O-])c2)[n+]2ccccc2)c1	8	37	6	17	4
c1ccc(CCn2nnnc2C(c2cccs2)N2CCSCC2)cc1 (stereo unspecified)	-17	.	.	.	9
CCNc1nc(SCc2ccccc2)nc(N2CCOCC2)n1	63*	27	-2	23	7
Cc1cc(C)c2c(=O)n(CC(=O)Nc3ccc(Cl)cc3)sc2n1	-79	5	.	.	98*
COC(=O)Cc1cc(=O)n2[nH]cnc2n1	14	16	30*	9	12
O=C(COc1ccc2ccccc2c1)NNC(=O)Cc1ccccc1	-28	24	-5	11	63*
Cn1c(=O)c2c(nc(NCCNC(=O)Cc3cccs3)n2Cc2ccccc2)n(C)c1=O	-3	.	.	.	16
C=C(C)Cn1c(COc2ccccc2)nc2ccccc21	69*	.	.	.	11
COc1cccc(OC)c1NC(=O)CN1C(=O)CC(c2ccccc2)=Nc2ccccc21	-9	.	.	.	8
O=C(O)c1cc(-c2ccccc2O)on1	-20	.	.	.	5
SMILES	EP2 mod	Avidin fluor	Efa HMGR inh	GSH bead fluor	EP2 antag
CCC(Sc1nc2ccccc2[nH]1)C(=O)Nc1cc(C)on1 (stereo unspecified)	25	35	-1	18	15
Cc1occc1-c1nnc(SCC(=O)N2CCN(c3ccccc3F)CC2)n1C	75*!	12	7	21	7
Cc1ccc2cc(CN(Cc3ccco3)C(=S)NCCCN(C)C)c(=O)[nH]c2c1C	-76	.	.	.	14
COc1ccc(NC(=O)CSc2ccc3c4c(cccc24)C(=O)c2ccccc2-3)cc1	-8	49*	2	20	3
CCCC(=O)Nc1cccc(NC(=O)c2ccc([N+](=O)[O-])o2)c1	-100	.	.	.	42*
CCOC(=O)Cc1csc(NC(=O)COc2cccc(C)c2)n1	10	25	18*	9	3
CC12CCC(O)CC1=CCC1C2CCC2(C)C1CCC21CCC(=O)O1 (stereo unspecified)	-18	14	3	3	6
CCOP(=O)(OCC)c1nc(-c2cccc([N+](=O)[O-])c2)oc1N1CCCCC1	-13	11	1	8	8
CN1CCCN(C(=O)c2cc(=O)[nH]c3ccccc23)c2nc3ccccc3nc21	15	17	-6	23	12
